Among all 360,000 compounds or so, about 3,600 (1%) were called active. This excerpt belongs to a sample that is enriched for actives. Values without a mark were called inactive.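 How the source made its calls: active means compounds whose plate-normalised and pattern-corrected inhibition of the luciferase reporter signal at the single screening dose is 50% or more; inactive means the rest.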

Our source for the inhibition values is PubChem BioAssay AID1347056 (Sanford-Burnham Center for Chemical Genomics, 2019).

The test can be described thus: inhibitors of TROY-driven NF-kB signaling, primary screen, Q293 LMP1-TROYcd cells, NF-kB luciferase, uHTS (AID 1347056). Conditions: Q293 LMP1-TROYcd NF-kB luciferase reporter, 4 h; at 10 µM; active compounds read high. (A reporter such as luciferase makes a cellular process visible.)
Regarding `COC(=O)c1scc(C)c1NC(=O)CSc1ccc(Cl)cc1`, the inhibition was -6.59%.

Consider `Cc1ccc(S(=O)(=O)N(C)C)cc1NC(=O)C(C)OC(=O)c1ccc2ccccc2n1` (stereo not given), for which the inhibition was -2.57%.

On to `CC(C)CCN1C(=O)c2ccc(C(=O)Nc3cccc(S(N)(=O)=O)c3)cc2C1=O`, for which the inhibition was 63.2% (active).

On to `COc1ccc(/C(O)=C2/C(=O)C(=O)N(c3nc(C)c(C)s3)C2c2ccco2)cc1` (stereo not given), for which the inhibition is -21.4%.

Turning to `CCOC(=O)N1CCN(CC(=O)c2ccc3c(c2)CCN3)CC1`, the inhibition is 2.97%.

For the compound `Cn1c(-c2ccc(F)cc2)cc2onc(-c3ccccc3Cl)c2c1=O`, the inhibition is 6.78%.

With `COc1ccc(N2CCN(C(=O)CNC(=O)c3ccc(C(C)(C)C)cc3)CC2)cc1`, the inhibition was -17.8%.

With `Cc1ccc(SCC(=O)c2cc(C)c(OC(=S)N(C)C)c(C)c2)cc1`, the inhibition is 63.3% (active).

Regarding `COc1ccc(Br)cc1CN1CCN(C(=O)c2cccc(OC)c2OC)CC1`, the inhibition is -1.16%.

Take `Cc1cc(C(=O)COC(=O)CNC(=O)c2ccc(F)cc2)c(C)n1Cc1ccco1`: the inhibition was 71.1% (active).

For the compound `CCn1c(/C=C/c2ccc([N+](=O)[O-])o2)nc2ccccc2c1=O`, the inhibition is 1.09%.

For `Nc1nc(NCc2ccccc2)n(-c2ccccc2)n1`, the inhibition was 11.4%.

As for `CCc1c(O)cc2n(c1=O)-c1ccccc1C2(C)C`, the inhibition was 4.14%.

As for `O=C(O)C1=C[C@H](c2cccs2)C[C@H](OCCCCO)O1`, the inhibition was -7.03%.

On to `N/C(=N\OC(=O)Cc1ccc([N+](=O)[O-])cc1)c1ccccn1`, for which the inhibition was 71.7% (active).

As for `C=CCC(NCc1ccco1)c1ccc(OC)cc1` (stereo not given), the inhibition was 14.2%.

For `C/C(=C\c1ccccc1)C1NC(=O)c2c(sc3c2CCCC3)N1` (stereo not given), the inhibition was 67.6% (active).

As to `Cc1ccc(C(=O)N/C(=C\c2ccc(F)cc2)C(=O)NCCN2CCOCC2)cc1`, the inhibition is -5.95%.

As to `Cc1cccc(-c2nnc(SCC(=O)O)n2Cc2ccccc2)c1`, the inhibition was -6.32%.

For the compound `CSc1ncnc2c1ncn2CC(=O)C1CCC2C3CCC4=CC(=O)CCC4(C)C3CCC12C` (stereo not given), the inhibition is 76.2% (active).

As for `C/C(=N\NC(=O)Cc1ccccc1[N+](=O)[O-])c1cccnc1`, the inhibition was -4.21%.

Regarding `O=C(O)c1ccc2c(=O)n3c(nc2c1)/C(=C/c1ccc(OC(F)F)cc1OC(F)F)CC3`, the inhibition is 1.62%.

Consider `O=C(C1CCN(c2nnc(-n3cccc3)s2)CC1)N1CCc2ccccc2C1`, for which the inhibition is 22.4%.

With `COC(=O)c1sc(C(F)(F)F)c(-c2ccccc2)c1S(=O)(=O)N(C)C`, the inhibition was -5.2%.

With `N/C(=N\OC(=O)c1ccc([N+](=O)[O-])cc1)c1ccccn1`, the inhibition is -41.5%.

As to `O=C(O)c1cc(S(=O)(=O)N(Cc2ccccc2)c2cccc(C(F)(F)F)c2)ccc1Cl`, the inhibition was 3%.

Turning to `COC(=O)CNC(=O)c1ccc(OC2CCN(C(=O)C3CC3)CC2)cc1`, the inhibition was 2.78%.

As to `CCCCSc1nnc2c(n1)OC=Nc1ccccc1-2`, the inhibition is -39.1%.

On to `Cc1ccc(CSc2nc(-c3ccccc3)c(C#N)c(=O)[nH]2)cc1`, for which the inhibition is 54% (active).

For `c1ccc(Cc2c(-c3ccco3)nc3c4ccccc4ccn23)cc1`, the inhibition is 3.44%.

`COc1cc2c(cc1OC)C(=O)NCC(C)(C)O2`: the inhibition is 32.5%.

On to `Cc1cccc(C(=O)Nc2ccc3c(c2)C(=O)N(CC(C)C)C3=O)c1`, for which the inhibition is -12.3%.

In the case of `CC1Cc2ccccc2N1S(=O)(=O)c1c(N)n(C)c(=O)n(C)c1=O` (stereo not given), the inhibition is 0.15%.

In the case of `COCCNc1nc(NCc2ccc(NC(C)=O)cc2)c2sccc2n1`, the inhibition is 8.19%.

As to `Cc1cccc(NC(=O)c2nc(S(=O)(=O)Cc3ccccc3)ncc2Cl)c1`, the inhibition is 77.9% (active).

As for `O=C(NCc1ccccc1)c1onc(CSc2ccncc2)c1C(=O)NCc1ccccc1`, the inhibition is -21.8%.

Turning to `O=C1c2ccccc2C(Nc2ccc3c(c2)OCCO3)N1Cc1ccco1` (stereo not given), the inhibition was 62% (active).

For the compound `Cn1nccc1C(=O)NC1CCCc2c1cnn2-c1ccc(F)cc1F` (stereo not given), the inhibition is 28%.

Turning to `O=c1oc2ccccc2cc1-c1cn(-c2ccccc2)c(=S)[nH]1`, the inhibition is 90.1% (active).

For `Cc1ccc(Cc2c(-c3ccc(C)cc3)nc3c4ccccc4ccn23)cc1`, the inhibition is 54.4% (active).

Regarding `CC1(Cc2ccccc2C#N)C(=O)Nc2ccc(-c3ccc4[nH]ccc4c3)cc21` (stereo not given), the inhibition was 24.8%.

For `CC(=O)c1cccc(-c2cnc3c(NC=O)cc(-c4cccc(C(=O)N(C)C)c4)cn23)c1`, the inhibition is -8.12%.

For the compound `Cc1cc(S(=O)(=O)NC2CCCCC2)ccc1OCC(=O)NCc1cccnc1`, the inhibition is -5.71%.

For `CC(NS(=O)(=O)c1ccc(Cl)cc1)C(=O)Nc1ccc2c(c1)OCCO2` (stereo not given), the inhibition is 2.15%.

In the case of `CN1CCN(CCCCOc2cccc3ccccc23)CC1`, the inhibition was -39.4%.

For the compound `O=C(COC(=O)c1ccccc1)c1ccc2c(c1)OCCO2`, the inhibition is 80.8% (active).

As to `CCCCn1c(N)c(N(CCC(C)C)C(=O)c2ccc(COc3ccccc3)o2)c(=O)[nH]c1=O`, the inhibition was -19.5%.

For the compound `CN(CC(=O)NC1CCCC1)S(=O)(=O)c1cnc[nH]1`, the inhibition is 7.95%.

Regarding `O=C(CSc1nc2[nH]ncc2c(=O)[nH]1)Nc1ccc(F)cc1`, the inhibition is -9.77%.

As for `C/C(=N\N(C)C)c1ccc(OCCOc2ccc([N+](=O)[O-])cc2)cc1`, the inhibition was -19.4%.

For the compound `CCOc1ccc(NC(=O)CCS(=O)(=O)c2ccc3c(c2)CCCN3C(=O)CC)cc1`, the inhibition is 21.6%.

`O=C(CN1CCN(C2CCS(=O)(=O)C2)CC1)N1N=C(c2ccc(Cl)cc2)CC1c1ccco1` (stereo not given): the inhibition was 58.2% (active).

As for `COc1ccc(NC(=O)CCNC(=O)Cn2cnc3sc4c(c3c2=O)CCCC4)cc1OC`, the inhibition was 11.8%.

Consider `COC(=O)Cc1cc(=O)oc2c(C)c(O)ccc12`, for which the inhibition is 11.1%.

`COc1cccc2cc(C(=O)N3CCN(C(=O)c4ccccc4)CC3)c(=O)oc12`: the inhibition was -10%.

As to `COc1c(C)cc(C(=O)C2CCCN(S(=O)(=O)c3c(C)noc3C)C2)cc1C` (stereo not given), the inhibition was 50.3% (active).

As to `Nc1nnc(SCC(=O)NC2CCCc3ccccc32)s1` (stereo not given), the inhibition was 21%.

Consider `Cc1ccsc1C(=O)OCC(=O)NCCc1ccccc1`, for which the inhibition is -56.3%.

As for `COc1cccc(NC(=O)C(Sc2nc3ccccc3c(=O)n2CC(C)C)c2ccccc2)c1` (stereo not given), the inhibition was -17.8%.

On to `CC(Nc1nc(C(F)(F)F)nc2ccccc12)c1cccs1` (stereo not given), for which the inhibition was 60.8% (active).

Regarding `COc1ccccc1C(=O)c1ccccc1C(=O)c1ccccc1`, the inhibition was 9.22%.

`CCCCN1C(=S)NC[C@@H]1C(C)CC` (stereo not given in full): the inhibition was -3.76%.

On to `COc1ccc(CNC(=O)CCC(=O)Nc2nnc(C(C)C)s2)cc1`, for which the inhibition is -5.09%.

In the case of `COc1ccc(CCNc2cc(N3CCN(C(=O)c4ccccc4OC)CC3)ccc2[N+](=O)[O-])cc1OC`, the inhibition is 64% (active).

As to `c1ccc(-c2cc3c(NCC4COc5ccccc5O4)ncnc3s2)cc1` (stereo not given), the inhibition is 59.3% (active).

Turning to `O=c1c(/C=N/O)coc2ccc(Cl)cc12`, the inhibition is 12.5%.

As to `O=C(Cc1ccccc1)Nc1ccc(NC(=O)c2cccnc2)cc1`, the inhibition is 17.2%.

Regarding `COc1ccc(C2/C(=C(/O)c3ccc4c(c3)CC(C)O4)C(=O)C(=O)N2Cc2ccncc2)cc1` (stereo not given), the inhibition was -12.1%.

As to `CCCCCc1c(Cc2ccccc2)ncn1CCc1ccccc1OC`, the inhibition is 49.9%.

On to `Cc1cccc(C(=O)Nc2ccccc2-c2nnn(CC(=O)Nc3ccc4c(c3)OCCO4)n2)c1`, for which the inhibition is 6.18%.

Take `Cc1csc(NC(=O)NC2(C(F)(F)F)Oc3ccccc3O2)n1`: the inhibition was -1.84%.

For `Cc1ccccc1OCCC(=O)Nc1c(C)n(C)n(-c2ccccc2)c1=O`, the inhibition is 1.55%.

Consider `CCOC(=O)c1c(C)oc2cc(Br)c(OCC(N)=O)cc12`, for which the inhibition is 8.9%.

As to `CC(NC(=S)Nc1ccc(OC(F)F)cc1)c1ccc(F)cc1` (stereo not given), the inhibition was -5.08%.

Consider `OC[C@@H]1CN(Cc2ccc(-c3ccccc3)cc2)C[C@H](n2cnc3c(NC4CCCC4)ncnc32)O1`, for which the inhibition is 52.3% (active).

Consider `O=C(O)c1ccc2c(=O)n3c(nc2c1)/C(=C/c1ccc(Cl)c([N+](=O)[O-])c1)CC3`, for which the inhibition is -0.87%.

Regarding `O=C(COc1ccc([N+](=O)[O-])cc1)Nc1cccc(C(=O)Nc2ccccc2C(=O)O)c1`, the inhibition was 13.9%.

Take `N#CCSc1nc2c(c(=O)n1Cc1ccccc1)C1(CCCC1)Cc1ccccc1-2`: the inhibition is 3.7%.

Consider `C/C(CC(=O)NC(C)(C)C)=N\NC(=O)c1ccco1`, for which the inhibition is -29.8%.

For the compound `C=CCN1CCN(C(=O)CCCc2ccccc2)CC1`, the inhibition was 73.6% (active).

Turning to `COc1ccccc1CNc1nc(Nc2ccccc2Cl)c2sccc2n1`, the inhibition was 42.1%.

Turning to `NS(=O)(=O)c1cccc(NC(=O)COC(=O)c2cc([N+](=O)[O-])ccc2N2CCCC2)c1`, the inhibition was -3.22%.

On to `COc1cc(/C=C/C(=O)O)cc(S(=O)(=O)Nc2ccccc2C(=O)NCCc2ccccc2)c1OC`, for which the inhibition was -15.9%.

`O=[N+]([O-])/C(N=Nc1ccccc1)=N\Nc1ccccc1`: the inhibition is -1.58%.

Take `O=C1c2ccccc2C2=Nc3ccccc3SC(c3ccccc3F)C12` (stereo not given): the inhibition was 63.5% (active).

With `N#Cc1ccccc1NC(=O)COc1c(Br)cc(Br)c2cccnc12`, the inhibition is 4.34%.

As for `COc1ccc(S(=O)(=O)N(C)C[C@H]2Oc3ccc(NS(=O)(=O)c4cccs4)cc3CC(=O)N([C@H](C)CO)C[C@H]2C)cc1`, the inhibition was -24.6%.

Consider `CC(C)C(C)(C#N)NC(=O)CSc1nncn1-c1ccccc1` (stereo not given), for which the inhibition was -7.95%.

For `COc1nc(NC2CCCCC2)nc(N2CCCCCC2)n1`, the inhibition is 51.7% (active).

Regarding `O=C1Cc2ccccc2Sc2ccc(Cl)cc21`, the inhibition is -41.4%.

Take `COc1ccc(-n2ncc3c(N4CCCc5ccccc54)ncnc32)cc1`: the inhibition was 62.1% (active).

For `Cc1cccc(-c2nc3ccc(C(=O)NCCN4CCN(C)CC4)cc3nc2-c2cccc(C)c2)c1`, the inhibition was -28%.

For `CC(Oc1ccccc1)C(=O)Nc1oc(-c2ccco2)c(-c2ccco2)c1C#N` (stereo not given), the inhibition was 14.3%.

Consider `COc1ccccc1OCCNc1cc(N2CCOCC2)ccc1[N+](=O)[O-]`, for which the inhibition is -25%.

Turning to `O=C(CN1CCOCC1)Nc1ccc(NC(=O)CN2CCOCC2)c(Cl)c1`, the inhibition is -4.68%.

By inhibition is commonly meant the drop in the measured response relative to a control, in per cent.
